# Where a name gives a salt, the structure may show the parent alone.
# Key:
# Conditions in all cases: 10 µM; exposure time 6 h
# [1] = tested on: Danio rerio larvae (5 dpf); experiment: difference in excitability vs DMSO (percentage points); higher = more excitable than DMSO
# Outline: (§1)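 Wild-type zebrafish larvae at 5 dpf were kept in 96-well plates and exposed for 6 h to 100 µL egg water holding library compound at a final concentration of 10 µM. From 3 h into exposure, the plates were held at 28.5 ℃ and photographed every 6 s through a 3-h programme of moving lines and 100 ms, 400Hz tones. Each behaviour was scored by Z-LaP Tracker, a DeepLabCut model, and averaged over 48 larvae per compound. Every value gives the compound mean minus the vehicle control mean, in percentage points.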
# [2] = tested on: Danio rerio larvae (5 dpf); experiment: difference in startle response vs DMSO (percentage points); higher = stronger startle than DMSO
# Outline: as §1
# [3] = tested on: Danio rerio larvae (5 dpf); experiment: difference in activity during first hour vs DMSO (percentage points); higher = more activity than DMSO
# Outline: as §1
# [4] = tested on: Danio rerio larvae (5 dpf); experiment: difference in habituation to acoustic stimuli vs DMSO (percentage points); higher = more habituation than DMSO
# Outline: as §1
# [5] = tested on: Danio rerio larvae (5 dpf); experiment: difference in combined optomotor response to red, green and blue moving lines vs DMSO (percentage points); higher = stronger optomotor response than DMSO
# Outline: as §1
Compound,difference in excitability [1],difference in startle response [2],difference in activity during first hour [3],difference in habituation to acoustic stimuli [4],difference [5]
Nc1ccn([C@@H]2CS[C@H](CO)O2)c(=O)n1 [Lamivudine],0.811,2.66,9.03,2.12,2.14
CN1CC2c3ccccc3Oc3ccc(Cl)cc3C2C1 (racemic) [(±)-Asenapine],15.8,-0.436,46.3,-12.3,-1.19
Cc1cn([C@H]2C[C@H](N=[N+]=[N-])[C@@H](CO)O2)c(=O)[nH]c1=O [Zidovudine],4.38,-2.12,0.0973,1.67,6.8
O=P(O)(O)C(O)(Cc1cccnc1)P(=O)(O)O [Risedronate (sodium salt)],3.7,4.04,24.7,-2.36,9.6
OCc1cc(C(O)CNCCCCCCOCCCCc2ccccc2)ccc1O (stereo not given) [Salmeterol (xinafoate)],12.9,-5.05,20.1,-7.62,7.79
CC(C(=O)O)c1cccc(C(=O)c2ccccc2)c1 (racemic) [(±)-Ketoprofen],0.309,-1.06,8.57,6.2,11.1
O=C(NC1CCN(CCCCC2(C(=O)NCC(F)(F)F)c3ccccc3-c3ccccc32)CC1)c1ccccc1-c1ccc(C(F)(F)F)cc1 [Lomitapide],17,-3.26,-7.94,-2.68,-5.57
CC(C)NCC(O)c1ccc(NS(C)(=O)=O)cc1 (stereo not given) [Sotalol (hydrochloride)],-4.39,-2.26,12,-2.03,-2.43
COc1cc(C(=O)NCc2ccc(OCCN(C)C)cc2)cc(OC)c1OC [Trimethobenzamide (hydrochloride)],-3.22,1.06,-0.789,2.91,-5.61
CO[C@H]1C[C@@H]2CC[C@@H](C)[C@@](O)(O2)C(=O)C(=O)N2CCCC[C@H]2C(=O)O[C@H]([C@H](C)C[C@@H]2CC[C@@H](O)[C@H](OC)C2)CC(=O)[C@H](C)/C=C(\C)[C@@H](O)[C@@H](OC)C(=O)[C@H](C)C[C@H](C)/C=C/C=C/C=C/1C [Rapamycin],5.81,-2.33,0.761,-0.387,3.4
CCC1=C(C)CN(C(=O)NCCc2ccc(S(=O)(=O)NC(=O)N[C@H]3CC[C@H](C)CC3)cc2)C1=O [Glimepiride],-3.07,2.59,2.62,3.43,-2.24
CCCCN1CCCCC1C(=O)Nc1c(C)cccc1C (stereo not given) [Bupivacaine],0.996,-2.63,13.4,2.63,6.71
CC(=O)Nc1cccc(-n2c(=O)n(C3CC3)c(=O)c3c(Nc4ccc(I)cc4F)n(C)c(=O)c(C)c32)c1 [Trametinib],9.81,0.301,6.06,2.09,6.51
CCN(CC)C(=S)SSC(=S)N(CC)CC [Disulfiram],12.2,-15.9,38.4,-13,-9.71
CCOC(=O)[C@H](CCc1ccccc1)N[C@@H](C)C(=O)N1[C@H](C(=O)O)C[C@H]2CCCC[C@@H]21 [Trandolapril],-2.52,-0.34,2.67,-0.88,6.04
Fc1ccc([C@@H]2CCNC[C@H]2COc2ccc3c(c2)OCO3)cc1 [Paroxetine (hydrochloride)],11,-3.61,-22.3,-3.35,-11.4
COc1nc(N)nc2c1ncn2[C@@H]1O[C@H](CO)[C@@H](O)[C@@H]1O [Nelarabine],19.6,1.82,-4.45,-0.162,2.02
CC(C)C[C@H](NC(=O)[C@H](Cc1ccccc1)NC(=O)c1cnccn1)B(O)O [Bortezomib],2.69,2.81,3.67,-1.33,-0.842
Cc1cc(C(C)(C)C)c(O)c(C)c1CC1=NCCN1 [Oxymetazoline (hydrochloride)],2.23,-0.966,-13.2,6.77,0.729
CCOC(=O)[C@H](CCc1ccccc1)N[C@@H](C)C(=O)N1Cc2cc(OC)c(OC)cc2C[C@H]1C(=O)O [Moexipril (hydrochloride)],11.9,-4.62,7.71,2.63,-1.21
COc1cc(NC(C)CCCN)c2ncccc2c1 (stereo not given) [Primaquine (phosphate)],23.1,-5.2,2.45,-4.94,-0.724
CC1(C)O[C@@H]2C[C@H]3[C@@H]4C[C@H](F)C5=CC(=O)C=C[C@]5(C)[C@H]4[C@@H](O)C[C@]3(C)[C@]2(C(=O)CO)O1 [Flunisolide],4.3,-3.48,6.73,1.9,3.28
Cc1ncc(CO)c(CO)c1O [Pyridoxine],-7.67,5.43,7.49,4.31,4.65

Compound,difference in excitability [1],difference in startle response [2],difference in activity during first hour [3],difference in habituation to acoustic stimuli [4],difference [5]
CC[C@@H]([C@H](C)O)n1ncn(-c2ccc(N3CCN(c4ccc(OC[C@@H]5CO[C@@](Cn6cncn6)(c6ccc(F)cc6F)C5)cc4)CC3)cc2)c1=O [Posaconazole],9.26,-3.5,4.34,-1.56,5.63
COc1ccccc1OCC(O)CN1CCN(CC(=O)Nc2c(C)cccc2C)CC1 (stereo not given) [Ranolazine (hydrochloride)],14.6,-5.16,4.7,3.56,2.81
COC(=O)Nc1nc2cc(C(=O)c3ccccc3)ccc2[nH]1 [Mebendazole],9.6,-4.07,8.64,0.057,4.46
O=c1[nH]c(=O)n([C@H]2C[C@H](O)[C@@H](CO)O2)cc1F [Floxuridine],5.02,-2.11,5.28,-3.55,1.72
OCCN1CCN(CCCN2c3ccccc3Sc3ccc(C(F)(F)F)cc32)CC1 [Fluphenazine (hydrochloride)],23.3,5.93,15.6,-10.4,-5.63
CC[C@@H]1C(=O)OC[C@@H]1Cc1cncn1C [(+)-Pilocarpine (hydrochloride)],9.24,-3.79,-22.2,5.07,-5.32
CO[C@@]1(NC(=O)C2SC(=C(C(N)=O)C(=O)O)S2)C(=O)N2C(C(=O)O)=C(CSc3nnnn3C)CS[C@@H]21 (stereo not given in full) [Cefotetan (sodium salt)],-4.63,4.7,10.3,7.15,-1.08
CC1=C(C/C=C(\C)CCC[C@H](C)CCC[C@H](C)CCCC(C)C)C(=O)c2ccccc2C1=O [Vitamin K1],-4.97,1.27,12.1,-1.08,6.58
CCCC1O[C@@H]2C[C@H]3[C@@H]4CCC5=CC(=O)C=C[C@]5(C)[C@H]4[C@@H](O)C[C@]3(C)[C@]2(C(=O)CO)O1 (stereo not given in full) [Budesonide],4.9,-3.47,4.24,-2.87,12.5
C=CC(=O)Nc1cc(Nc2nccc(-c3cn(C)c4ccccc34)n2)c(OC)cc1N(C)CCN(C)C,8.96,-2.41,-13.4,-6.69,2.87
O=C1Nc2ccc(Cl)cc2[C@@](C#CC2CC2)(C(F)(F)F)O1 [Efavirenz],10.7,-10.7,-17.8,-12.8,-17.4
CC(=O)c1ccc(S(=O)(=O)NC(=O)NC2CCCCC2)cc1 [Acetohexamide],-0.755,2.86,-0.443,-3.12,2.21
COc1cc2/c(=N/c3ccc(Br)cc3F)nc[nH]c2cc1OCC1CCN(C)CC1 [Vandetanib],12.1,-1.93,-4.76,5.41,6.09
Nc1ccn(C[C@@H](CO)OCP(=O)(O)O)c(=O)n1 [Cidofovir],-2.11,-1.31,-7.68,-3.35,-5.67
CC1(C)O[C@@H]2C[C@H]3[C@@H]4CCC5=CC(=O)CC[C@]5(C)[C@@]4(F)[C@@H](O)C[C@]3(C)[C@]2(C(=O)CCl)O1 [Halcinonide],-1.92,2.79,7.26,9.28,6.48
CCS(=O)(=O)CCn1c([N+](=O)[O-])cnc1C [Tinidazole],0.787,3.72,7.24,0.838,7.16
Nc1nc2ccc(OC(F)(F)F)cc2s1 [Riluzole (hydrochloride)],12.7,-2.33,7.76,3.2,11.9
COC(=O)C1=C(C)NC(C)=C(C(=O)OC)C1c1ccccc1[N+](=O)[O-] [Nifedipine],8.58,-1.47,-4.95,0.749,12.1
COc1c(C)c2c(c(O)c1C/C=C(\C)CCC(=O)O)C(=O)OC2 [Mycophenolic Acid],2.6,4.16,-1.66,-0.729,8.73
CC(C)CCCCC(=O)N[C@@H](CCNCS(=O)(=O)O)C(=O)N[C@H](C(=O)N[C@@H](CCNCS(=O)(=O)O)C(=O)N[C@H]1CCNC(=O)[C@H]([C@@H](C)O)NC(=O)[C@H](CCNCS(=O)(=O)O)NC(=O)[C@H](CCNCS(=O)(=O)O)NC(=O)[C@H](CC(C)C)NC(=O)[C@@H](CC(C)C)NC(=O)[C@H](CCNCS(=O)(=O)O)NC1=O)[C@@H](C)O.CC[C@@H](C)CCCCC(=O)N[C@@H](CCNCS(=O)(=O)O)C(=O)N[C@H](C(=O)N[C@@H](CCNCS(=O)(=O)O)C(=O)N[C@H]1CCNC(=O)[C@H]([C@@H](C)O)NC(=O)[C@H](CCNCS(=O)(=O)O)NC(=O)[C@H](CCNCS(=O)(=O)O)NC(=O)[C@H](CC(C)C)NC(=O)[C@@H](CC(C)C)NC(=O)[C@H](CCNCS(=O)(=O)O)NC1=O)[C@@H](C)O [Colistin Methanesulfonate (sodium salt)],20.4,-4.76,4.65,0.808,-2.32
Nc1[nH]c(=O)ncc1F [5-Fluorocytosine],0.317,1.12,-10.7,-2.78,2.67
CC(=O)[C@H]1CC[C@H]2[C@@H]3CCC4=CC(=O)CC[C@]4(C)[C@H]3CC[C@]12C [Progesterone],3.92,-7.45,-21.2,-12.3,-17.3
